These results are taken from ChEMBL document CHEMBL4513216, “Probing the Open Global Health Chemical Diversity Library for Multistage-Active Starting Points for Next-Generation Antimalarials” (ACS Infect Dis, 2020).

Among all 69,000 compounds or so, about 8,600 (12%) showed an effect of 50% or more. What follows is part of a selection rich in strong results, with near analogues and random picks from the rest.

In this assay the test system is Plasmodium berghei. In words: Screen against P. berghei liver stage (PbLuc), transformed with Luciferase, at 10uM. It counts as functional, HepG2. Conditions: tested at 10 uM.
Take `CCc1cnc2c(c1Nc1cccc(OC)c1)c(=O)n(C)c(=O)n2C`: the INHIBITION is on record as -31%.

In the case of `CC(C)n1cc(CN(Cc2ccc(F)cc2)CC2CCCO2)cn1` (stereo not drawn), the INHIBITION is recorded as 18.4%. In the case of `CC(C)(C)CC(NC(=O)N1CCS(=O)(=O)CC1)C(F)(F)F` (stereo not drawn) it was -47.8%; in that of `Cc1cc(O)cc(=O)n1CCCC(=O)Nc1n[nH]c2ccccc12`, 9.96%. As to `CC(=O)N1CCc2c(nc(N(C)C)nc2N(C)CCCC2CCCO2)C1` (stereo not drawn), the INHIBITION is listed as 21.7%. Regarding `CN(Cc1ccco1)[C@@H]1CN(Cc2ccsc2)C[C@@H]2CCCO[C@@H]21`, the INHIBITION amounted to 17.5%. As for `Cc1nc(CN2CCc3ncnc(C4CCOC4)c3CC2)cs1` (stereo not drawn), the INHIBITION came out at -33%.

As to `CCOC(=O)[C@@H]1[C@@H](c2ccccc2)CN2CCN(C(=O)C3CC3)C[C@H]12`, the INHIBITION was determined as 12.4%.

Consider `CC(C)OCCCNC(=O)CS(=O)(=O)Cc1ccc(C(C)C)cc1`, for which the INHIBITION is listed as 7.67%. As for `O=C(CC1CC1)N[C@@H]1CN(C(=O)c2ccoc2)C[C@@H]2CCCO[C@@H]21`, the INHIBITION was 71.1%.

Take `COc1cccc(CN2CCN(Cc3ccc4nonc4c3)CC2=O)c1`: the INHIBITION is 24.9%. The figure for `N#Cc1ccccc1OCCN1CCC(C(=O)N2CCOCC2)CC1` is 70.3%. The figure for `COc1cccc(CN2CCC3(CCN(c4ncc(C)cn4)CC3)C2)c1` is 31.9%. In the case of `CC(=O)Nn1ccc2c(nnc3c(-c4ccc(F)cc4)cnn32)c1=O` it was 58.5%. As to `c1ccc(-c2nc(CCNC3CCOC4(CCOCC4)C3)no2)cc1` (stereo not drawn), the INHIBITION is given as -6.34%.

On to `O=C(NC1CCCCC1)NC1CCCc2c1cnn2CCO` (stereo not drawn), for which the INHIBITION came to -9.93%. As to `COCCc1noc(CNC2CCCN(c3cccnn3)C2)n1` (stereo not drawn), the INHIBITION was 21.8%. Take `CC(C)(C)c1ncc(C(=O)NCCNc2ncccn2)s1`: the INHIBITION is on record as -39.3%. In the case of `CSCCC1c2nc[nH]c2CCN1Cc1cncn1C` (stereo not drawn) it was 56.1%; in that of `Cc1cc(C)nc(Nc2cccc(C3CCCN(C)C3)n2)n1` (stereo not drawn), 28.4%; in that of `CN1CCN(C(=O)c2ccccc2)CC(Cc2cc(N(C)C)ncn2)C1` (stereo not drawn), 21.1%. Consider `CN(C)[C@@H]1CCN(S(=O)(=O)c2cn(C)cn2)[C@H]1Cc1cccnc1`, for which the INHIBITION is 33%.

Regarding `CCS(=O)(=O)N1CCC2(CCN(Cc3nccs3)CC2)CC1`, the INHIBITION amounted to 26.5%.

As for `COc1ccccc1C(=O)NC(C)CC(=O)O` (stereo not drawn), the INHIBITION stood at 51.3%. `Cc1cccc(CN2C(=O)OCC2CO)c1F` (stereo not drawn): the INHIBITION came to -21.8%.

For `Cc1cnn(CC2CN(c3ccc(C#N)cn3)CCO2)c1` (stereo not drawn), the INHIBITION was determined as 21%.

Take `CCc1nccn1C1CCCN(C(=O)COCC(F)(F)F)C1` (stereo not drawn): the INHIBITION is on record as 45.6%.

As to `CN(Cc1cccs1)C(=O)CS(=O)(=O)Cc1ccc(Cl)c(Cl)c1`, the INHIBITION was found to be 62.2%. For `CC1(C)CN(CC(=O)NCc2ccccc2F)C[C@]1(C)O`, the INHIBITION is -2.97%. Turning to `CNC(=O)NC(=O)CCN1CCCC1c1nc(C2CCCCC2)co1` (stereo not drawn), the INHIBITION came out at -11.3%. On to `CCOCCCNC(=O)CN(c1ccc(C)c(C)c1)S(C)(=O)=O`, for which the INHIBITION worked out at 18.4%.

For `O=C(c1ccncc1Cl)N1CCN(Cc2ccco2)C(CCO)C1` (stereo not drawn), the INHIBITION was 16.2%. As for `CC(CC(=O)NCCS(N)(=O)=O)C1CCCCC1` (stereo not drawn), the INHIBITION is 16%. For `Cc1cc(N(C)C)nc(N2CCCC2c2ccccn2)n1` (stereo not drawn), the INHIBITION is on record as -30%.

Take `CN(C)c1no[n+]([O-])c1-c1ccccc1`: the INHIBITION was -3.19%. With `Cc1noc(C)c1CNCC1COCc2c(-c3ccsc3)nnn2C1` (stereo not drawn), the INHIBITION is listed as -57.1%. In the case of `Cc1nc(CN2CCCC(N(C)Cc3c(C)noc3C)C2)no1` (stereo not drawn) it was 58%. `CC(C)N(Cc1ccccc1)C(=O)c1cc(C2CCCN2C)ccn1` (stereo not drawn): the INHIBITION was -18.9%. In the case of `Cc1cc(F)cc(CN2CCCn3nc(CNS(C)(=O)=O)cc3C2)c1` it was 24.9%; in that of `CC(C)CCNC(=O)C1CCN(c2ccc3nnc(C(C)C)n3n2)CC1`, 21%; in that of `Cn1cc(C(=O)NCc2cn3c(n2)CN(C2CCOCC2)CC3)cn1`, 54.7%. In the case of `CN1CC2(CCN(Cc3cccc(C#N)c3)CC2)CC1=O` it was 43.1%; in that of `COCCC(=O)N1CCC2(CCN(Cc3ccc(C)cc3)CC2)C1`, 4.27%; in that of `CSCCC(C)(O)CNS(=O)(=O)Cc1cccc(C)c1` (stereo not drawn), 17%. Regarding `CC(C)(C)n1ncc2c(=O)n(CC(=O)NCc3ccccc3)cnc21`, the INHIBITION amounted to 84.3%. Consider `CCn1nc(C)c2nc(C(C)C)nc(NCCCn3cccn3)c21`, for which the INHIBITION amounted to 50.7%. The figure for `Cc1nccn1CC1CCCN(C(=O)Cc2ccsc2)C1` (stereo not drawn) is 42.5%; for `CCn1cc(-n2cc3nc(N(C)C)[nH]cc-3c2=O)cn1` it is -13%. Take `Cc1noc2ncnc(NC(CC(C)(C)C)c3cccnc3)c12` (stereo not drawn): the INHIBITION amounted to 23.5%. The figure for `Fc1cnc(N2CCOC3(CCN(Cc4ccsc4)CC3)C2)nc1` is 71.6%. In the case of `CO[C@H]1CN(C(C)C)C[C@@H]1NC(=O)Nc1ccc(C(F)(F)F)cc1` it was 40.3%. For `Cc1ccc(-c2nc(CN3CCC(C(=O)N(C)C)CC3)cs2)o1`, the INHIBITION is given as 39.5%.

Regarding `Cc1cc(C)n(CC(=O)N(C)Cc2csc(-c3cccs3)n2)c(=O)n1`, the INHIBITION was 38.5%. `CNc1ccc(Cl)cc1C(=O)N1CCC(Cn2cc(CN)nn2)CC1`: the INHIBITION is 21.2%. `CC1(C)OCC(CNC(=O)c2cnn(-c3cccc(Cl)c3Cl)c2N)O1` (stereo not drawn): the INHIBITION was -101%. In the case of `CN(Cc1ccco1)Cc1ccccc1CNC(=O)c1cc[nH]n1`, the INHIBITION is 30.1%. As to `Cc1cc(C)nc(N2CC=C[C@@H]2C(=O)NCc2ccc3c(c2)OCO3)n1`, the INHIBITION is recorded as 4.41%. For `CNC(=O)NCC(=O)N(C)C(c1ccc(Cl)cc1)c1cccnc1` (stereo not drawn), the INHIBITION is listed as 35.1%. In the case of `CN(C)c1cncc(C2CCCN(c3cnccn3)C2)n1` (stereo not drawn) it was 17.77%; in that of `CCc1nnc2n1CCN(C(=O)CCOc1cc(C)ccc1C)C2`, -3.19%; in that of `CN(Cc1cnn(C)c1)C(=O)Nc1cccnc1-n1cccn1`, -24.9%. `CN(C)CC(=O)N1CCC2(CC(=O)N(c3cccc(C#N)c3)C2)C1` (stereo not drawn): the INHIBITION amounted to 53.5%. Take `CNC(=O)[C@@H]1COC[C@H]2CN(C(=O)c3ccc(OC)cc3)C[C@H]21`: the INHIBITION turned out to be -2.03%. In the case of `Cc1ccc(S(C)(=O)=O)cc1NCC(=O)NCCC1=CCCCC1` it was -50.7%; in that of `Cc1nccnc1N1CC[C@@H](NC(=O)c2cnccn2)[C@H](O)C1`, -3.19%.

Regarding `O=C(CN1CCOC(Cn2cccn2)C1)NCCc1cccs1` (stereo not drawn), the INHIBITION was found to be 6.49%. As to `COCc1ccc(C(=O)N2CCCN(Cc3cscn3)CC2)cc1`, the INHIBITION is on record as 27.4%. In the case of `CN(C)CCOCc1nnc2n1CCN(Cc1ccco1)CC2` it was 16.4%; in that of `Cn1cccc1C(=O)N1CCC2(CCCN(CC3CC3)C2=O)C1` (stereo not drawn), 9.63%; in that of `Cc1ccc(Cl)cc1N1CCN(CC(=O)NC(C)c2ccco2)CC1` (stereo not drawn), 26.8%. The figure for `CCS(=O)(=O)NCc1nc(C)cc(N2CCCCC2)n1` is 75.2%; for `COc1nccnc1N1CCC2(CC1)C(=O)N(C)c1ccccc12` it is -55%. The figure for `CC(C)CCN1CCCC12Cc1ccccc1CNC2=O` (stereo not drawn) is 14.3%; for `O=C(CC1CN(Cc2ccccc2)CCO1)NCCN1CCOCC1` (stereo not drawn) it is 56.5%; for `Cc1csc(C2CCCCN2C(=O)c2c[nH]c(C)n2)n1` (stereo not drawn) it is 1.75%. Turning to `CCOCCN1CCN(CC(O)c2ccc(F)cc2)CC1` (stereo not drawn), the INHIBITION is 37.9%.

Regarding `CN(C)c1cc(C(=O)N2CCN(c3nccs3)CC2)ccn1`, the INHIBITION is on record as -43.9%. The figure for `O=C(NCCCO)c1cnc(-c2ccccc2)nc1O` is 48.5%; for `CC(NC(=O)NCC1(c2ccc(F)cc2)CC1)c1nncn1C` (stereo not drawn) it is 31.9%; for `c1cncc(COC2COC3(CCN(c4cnccn4)CC3)C2)c1` (stereo not drawn) it is 60%. Consider `COCc1cnc2n1CCN(C1CCC1)C2C` (stereo not drawn), for which the INHIBITION is on record as 42.6%.

As for `CO[C@H]1CO[C@@]2(CCCN(C(=O)N(C)C)C2)C1`, the INHIBITION stood at 35.8%. In the case of `COc1ccc(CCCC(=O)N2C[C@H](C3CC3)[C@@H](N(C)C)C2)cc1` it was 6.28%; in that of `NC(=O)c1cccnc1N1C[C@H]2CC[C@@H](C1)N(Cc1ccccn1)C2=O`, 43.8%; in that of `O=C(Cc1ccccc1)N1CCN(Cc2noc(C3CC3)n2)CC1`, 1.77%. In the case of `CN(CCO)CC1COCCN1C(=O)CCC1CCCC1` (stereo not drawn) it was 39.3%; in that of `CN(C)C(=O)Cc1nc(CN2CCCCC2Cn2cncn2)cs1` (stereo not drawn), 19.1%.

For the compound `COc1ccc(CN2CCC=C(C(C)NC(C)=O)C2)cc1` (stereo not drawn), the INHIBITION turned out to be 83.2%. In the case of `Cc1ccc(C(=O)N2CCOCC2C(N)=O)c(F)c1` (stereo not drawn) it was 54.5%. The figure for `O=C(c1cccc(F)c1)N1CC[C@H]2[C@H]1CCN2CC1CCOCC1` is 59%. The figure for `Cc1ccc(N2CCC3(CCN(Cc4ccccn4)CC3)CC2)nn1` is -42.6%. For `COc1ccc2c(c1)CCCN2C(=O)CN1CCOC(C)C1` (stereo not drawn), the INHIBITION was found to be 50.9%. The figure for `Cn1ccnc1CN1CCC2(CC(=O)N(c3ccsc3)C2)C1` (stereo not drawn) is 53.2%. The figure for `CCOC(=O)CCCc1ccc2c(c1)CC(=O)N2` is 3.4%; for `CCc1ccc(S(=O)(=O)Nc2cc(C(=O)O)ccc2F)s1` it is 13.85%; for `CC1CN(CC2CCCCC2)CCN1c1ccc2nncn2n1` (stereo not drawn) it is 89.3%.

As to `CCCNc1ncc(CN2C[C@@H]3CC[C@H]2CN(C2CCOCC2)C3)cn1`, the INHIBITION was 1.98%. As to `CCc1nc2c(N3CCC4(CC3)CC(=O)N(CC)C4)ncnc2o1`, the INHIBITION was 26.8%. In the case of `Cc1cc(OCC(=O)NCc2ccc(F)cc2)nnc1C` it was -3.08%. For the compound `CN1CC(c2ccccc2)CC12CCN(C(=O)c1ccc(Cl)cc1)CC2` (stereo not drawn), the INHIBITION is 37.6%. Take `O=C(NC1(c2cccc(F)c2)CCOCC1)c1ccoc1`: the INHIBITION is reported as 18.5%. With `CCCn1nccc1C(=O)Nc1nc(C)c(C)s1`, the INHIBITION is on record as -9.44%. On to `Cn1cc(CNC2CCS(=O)(=O)C2)c(-c2cc3ccccc3o2)n1` (stereo not drawn), for which the INHIBITION is reported as 35%. As for `COc1cc(C(=O)N2CCCC2c2noc(C(C)C)n2)on1` (stereo not drawn), the INHIBITION came out at -2.143%. In the case of `Cc1cc2n(n1)CCN(c1nc(N)nc3c1CCNCC3)C2` it was 12.1%. On to `CNC(=O)C1(c2cnccn2)CCCN1C(=O)c1ncccc1C` (stereo not drawn), for which the INHIBITION came to 19.6%. Regarding `Cc1cc(C[C@@H]2CCC[C@H]2NCc2ccccc2F)on1`, the INHIBITION stood at 75.3%. In the case of `O=C(NCc1ccccc1)c1nn(C2CCS(=O)(=O)C2)c2c1CCCC2` (stereo not drawn) it was 20.1%; in that of `CCC(O)CN1CCN(C(=O)c2ccn(-c3ccccc3)n2)CC1` (stereo not drawn), 2.3%; in that of `CC(C)S(=O)(=O)C(C)C(=O)NCc1ccccc1OCc1ccccc1` (stereo not drawn), 42.5%. The figure for `O=C(N1CCCC1)N1CCO[C@H]2[C@@H](Oc3ccccn3)CC[C@@H]21` is 35.3%; for `NC(=O)Cn1cc(NC(=O)N2CCN(c3ccc(F)cc3)CC2)cn1` it is 7.333%; for `CC(C)Nc1nc2c(cc1C(=O)NCC1CC1)CCN(CC1CC1)CC2` it is 71.4%.
